MITF TRPM1 inh: inhibitors of MITF-driven TRPM1 promoter in melanoma cells | 330,000 tested, 0.83% active | SK-MEL-5 TRPM1 promoter luciferase, 24 h | inhibition, % at 12.5 µM;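 active = mean inhibition across replicates of 60% or more, whatever share of single replicates reaches that level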
LMP1 NFkB inh: Epstein-Barr LMP1 NF-kappaB reporter inhibition; LMP1-induced NF-kappaB luciferase reporter cells, luminescence; inhibition, % at 12.5 µM; 350,000 tested, 0.69% active; in the data active = inhibition above about 41%;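 note: 0% = neutral control wells and 100% = reference inhibitor control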
Peg3 prom inh: Peg3 promoter activity inhibition | HeLa PEG-Prom luciferase reporter, luminescence, overnight | inhibition, % at 20 µM | 360,000 tested, 1.7% active | AID 588405;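 active = inhibition of at least 50% at 20 µM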
HIF-2a inh: blocks HIF-2a reporter activity; AID 624352; 360,000 tested, 0.72% active; inhibition, % at 18.8 µM; 786-0 RCC cells HIF-2a reporter, luciferase luminescence, overnight;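 active = inhibition of the luminescence signal of 40% or more relative to plate controls, in a single-dose primary screen at 18.75 µM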
CF NFkB block: blocks PAF-induced NF-kB reporter in cystic fibrosis cells. KKLEB NF-kB-GFP reporter, GFP fluorescence overnight. 360,000 tested, 0.86% active. inhibition, % at 5 µM;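 active = at least 50% inhibition at 5 µM, scaled per plate between neutral and stimulator controls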;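 note: PAF is a Pseudomonas aeruginosa culture filtrate used as stimulus; plate controls were PAF-stimulated DMSO wells for no effect and unstimulated DMSO wells for full effect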
KKLEB tox: CF airway cell cytotoxicity counter-screen. activity change (cytotoxicity), % at 5 µM. KKLEB CF airway cells viability, ATPlite luminescence, overnight; hits give low values; cells stimulated with P. aeruginosa culture filtrate. 360,000 tested, 0.36% active;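 active = corrected activity change at or below -50% at 5 µM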
The depositor's hits bear a star; · = no result given. In the library only some 3% were active in any assay of this set; here they are far more common.

SMILES	MITF TRPM1 inh	LMP1 NFkB inh	Peg3 prom inh	HIF-2a inh	CF NFkB block	KKLEB tox
CC1=CC(C)(C)Nc2ccc(OC(=O)C(Cc3ccccc3)N3C(=O)c4ccccc4C3=O)cc21 (stereo not drawn)	16.8	1.0	4.5	80.7*	13.2	3.3
CCOC(=O)COc1ccccc1/C=N/O	5.9	-0.3	-102.8	16.5	1.1	-3.9
COCCCNc1nccn2ccnc12	·	·	-3.2	3.3	6.0	-4.1
O=C(c1ccco1)N1CCN(C(=O)c2cnn3c2NC(c2cccs2)CC3C(F)(F)F)CC1 (stereo not drawn)	8.2	-3.5	6.6	12.8	-13.7	-5.0
COc1cccc(-c2nn(C)c3sc(C(=O)N4CCN(c5ccccn5)CC4)cc23)c1	36.7	22.0	56.5*	-6.6	6.0	-4.8
COc1ccc2c(c1OC)C(=O)N1c3ccccc3SC21 (stereo not drawn)	-40.8	-14.7	-331.5	-243.6	-6.3	-3.9
COc1cc2ccccc2cc1C(=O)Nc1ccc(N2CCN(C(=O)C(C)C)CC2)cc1	17.2	1.7	76.6*	-13.1	-29.6	5.9
O=C(N/N=C/c1sc2ccccc2c1O)c1cccc2ccccc12	43.9	53.9*	38.6	-60.6	35.8	-26.5
Cc1ccc(/C=C2\CCC(C3CCCC3)C2=O)cc1 (stereo not drawn)	-15.9	-20.8	-264.9	-264.2	8.1	5.2
CC(C)C[C@H]1CN(CCCC[C@@H]2CNC(=O)C(=O)N2Cc2ccccc2)C(=O)C(=O)N1CCc1ccc(O)cc1	·	·	·	10.0	·	·
CN(CCNC(=O)C1CCN(S(=O)(=O)N2CCOCC2)CC1)CCc1ccccc1	-1.5	41.5*	5.0	15.5	11.1	5.6
Nc1ncc2[nH]c(N)nc2n1	11.2	-1.3	5.3	9.2	1.9	5.2
CCCc1nnc(NC(=O)CS(=O)(=O)c2ccc(C)cc2)s1	-2.6	-3.3	14.9	7.2	-3.6	0.9
CCc1nnc(NC(=O)c2ccc(S(=O)(=O)N3CCOCC3)cc2)s1	11.0	78.5*	-7.4	-3.7	-8.1	1.9
CC(=O)ON=C1C=CC(=C(C#N)c2ccccc2)C=C1	·	·	29.3	-16.9	79.9*	-39.3
CC1(C)CC(=O)C=C(c2n[nH]nc2C2CCCCC2)C1	·	1.1	6.1	-11.3	-2.6	6.0
Cc1ccc(Cl)cc1N1CCN(C(=O)C2CCN(S(=O)(=O)c3c(C)nn(C)c3C)CC2)CC1	-3.6	12.4	50.6*	9.4	12.1	-12.7
O=C(N/N=C/c1sc(=O)n(Cc2ccc(Br)cc2)c1Cl)c1ccco1	38.0	16.1	83.5*	34.0	64.5*	-75.2*
Cc1ccccc1S(=O)(=O)Cc1ccc(C(=O)N2CC(C)CC(C)C2)o1 (stereo not drawn)	-6.3	10.7	4.6	-8.9	4.1	3.8
CN1CCN(c2ccc3sc(-n4ccc5ccccc54)nc3c2)CC1	·	8.7	8.8	-24.6	6.3	-48.8
O=C(O)c1cccc(NC(=O)c2ccc(Cl)c(S(=O)(=O)N3CCCCCC3)c2)c1	-31.0	56.6*	-247.2	-89.2	7.2	-5.0
CCCc1nc2c3ccccc3ccn2c1Cc1cccc(F)c1	·	·	-244.8	-250.9	-9.7	-8.9
COc1ccccc1-c1cc(C(F)(F)F)nc(S(=O)(=O)CCCC(=O)NC(C)C)n1	86.1*	-3.7	112.7*	89.7*	88.2*	-93.9*
CCOC(=O)C1=C(c2ccccc2)NC(SCC(=O)Nc2cccc(C)c2)=C(C#N)C1c1ccco1 (stereo not drawn)	-0.9	5.6	70.4*	13.1	15.3	-3.1
CCOC(=O)c1ccc(NC(=O)Cn2nc(C)c3ccccc3c2=O)cc1	15.9	6.5	-8.5	9.1	-4.3	18.9
SMILES	MITF TRPM1 inh	LMP1 NFkB inh	Peg3 prom inh	HIF-2a inh	CF NFkB block	KKLEB tox
COc1ccc(CN(C(=O)/C=C/C(=O)c2ccc(OC)cc2O)C(C(=O)NC2CCCCC2)c2ccncc2)cc1 (stereo not drawn)	15.1	-1.9	8.5	32.2	-4.0	1.6
C[C@]12CCC(=O)C=C1[C@H](O)C[C@@H]1[C@@H]2[C@@H](O)C[C@@]2(C)[C@H]1CC[C@]2(O)C(=O)CO	-2.1	10.9	-12.2	24.4	31.2	6.6
Cc1ccc2nc(-c3cc(N)cc(N)c3)oc2c1	22.4	14.2	-122.1	61.5*	-3.3	-26.0
C#CCNC(=O)C1=C[C@@H](c2cn(C(C)=O)c3ccccc23)C[C@@H](OCc2ccc(CO)cc2)O1	-5.0	1.4	-13.2	6.6	-18.9	14.5
CSc1ccc(CNC(=O)C2(C)CCN2C(C)C)cc1 (stereo not drawn)	·	·	2.0	10.6	14.7	-5.9
Cc1cc(C)c(S(=O)(=O)N(C)CC(=O)N2CCCC2)c(C)c1	·	0.0	-0.2	7.6	30.3	-9.2
C[C@@H]1CCCCCCCCC(=O)OCCN[C@H](C)CCCCCCCCC(=O)OCCN[C@H](C)CCCCCCCCC(=O)OCCN1	64.1*	-4.4	-14.7	13.2	14.7	-22.0
Cc1cc(-c2ccccc2)nc2cc(C(=O)N(Cc3ccccc3)Cc3ccccc3)nn12	-2.1	-2.0	58.1*	15.3	31.9	-15.1
Cc1ccc(NC(=O)C(=O)NCC2OCCc3ccccc32)cc1 (stereo not drawn)	-24.0	-2.3	-27.2	-20.9	0.2	19.3
NC(=S)NN=Cc1nccc2c(N)cccc12	·	75.8*	-1.5	-93.9	25.9	7.7
CCCN(CCC)S(=O)(=O)c1ccc(N2CCCC2=O)c([N+](=O)[O-])c1	1.4	-39.3	16.7	20.2	6.9	-3.2
COc1cccc(NC(=O)N(C)C[C@@H]2OCc3cnnn3CCCC(=O)N([C@H](C)CO)C[C@@H]2C)c1	·	-1.8	3.3	-7.9	1.5	8.5
COc1cc(OC)c(OC)cc1/C=C1\CCC/C(=C\c2cc(OC)c(OC)cc2OC)C1=O	29.1	12.9	71.9*	17.2	6.7	-7.9
CCN(CC)c1ccc(/C=N/Nc2nc(C)cc(=O)[nH]2)c(O)c1	44.1	60.6*	-19.2	-59.1	18.0	-1.1
C=CCNc1nc(NCc2ccc(N(C)C)cc2)c2sc(-c3ccccc3)cc2n1	·	·	69.7*	-276.7	-27.8	2.0
C[C@H](CO)N1C[C@H](C)[C@@H](CN(C)C(=O)NC2CCCCC2)Oc2c(NS(=O)(=O)c3cn(C)cn3)cccc2C1=O	-0.3	49.8*	-2.1	4.7	-6.8	2.2
CCN(CC)CCCN(C(=O)c1ccco1)c1nc(-c2ccc(C)cc2)cs1	-0.3	-16.1	57.2*	9.9	21.4	-15.2
CC(C)C(=O)NC(c1cccs1)c1cc([N+](=O)[O-])c2cccnc2c1O (stereo not drawn)	4.3	3.3	56.0*	15.1	9.2	-4.6
CC(C)c1ccc(NC(=O)Nc2nc(C(N)c3ccccc3Cl)cs2)cc1 (stereo not drawn)	·	·	87.5*	8.4	19.1	-15.9
CCOC(=O)C(=O)N(C)c1c(CC)nc2c(OCc3ccc(OC)cc3)cccn12	·	·	7.5	6.6	0.6	4.3
COCCCNC1=C(Cl)C(=O)c2ccccc2C1=O	39.2	0.9	-76.6	84.3*	-32.7	18.0

Source: PubChem
